Laboratory results taken from PubChem BioAssay (EPA / NIEHS).
“And” between values parts separate entries of the source, which are not always exact repeats. Identical values can stand only once. Inconclusive results are not listed. The source holds several records for some structures; these can differ, active in one and inactive in another. The source made the active and inactive calls. Rule for the calls, unless noted: active = hit-call score of the fitted dose curve at least 0.9, where 1 is the maximum; inconclusive = response in the unintended direction; inactive = score below 0.9.

How the values were obtained:
[1] = biological target: mouse Peroxisome Proliferator-activated Receptor gamma (PPARg), Pparg (gene 19016) (UniProt P37238); assay: ATG_mPPARg_XSP2: Attagene TRANS-FACTORIAL Multi-Species (XSP2) HepG2 Assay for mouse Peroxisome Proliferator-activated Receptor gamma (PPARg) (AID 2283830);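 note: hits are gains in reporter mRNA above DMSO so AC50 marks activation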
Summary of the method: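 Multiplexed TRANS reporter readout: after 24 h chemical exposure of transfected HepG2 cells (with 3 nM 6-alpha-fluorotestosterone, 1.5 nM norgestrel present), RNA reverse-transcribed, amplified, 6-FAM-labelled and resolved by capillary electrophoresis; mouse PPARg-Gal4 induction scored against DMSO.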

[2] = biological target: Nuclear receptor subfamily 1 group I member 2 (Mus musculus) (UniProt O54915); assay: ATG_mPXR_XSP2: Attagene TRANS-FACTORIAL Multi-Species (XSP1) HepG2 Assay for mouse Pregnane X Receptor (PXR) (AID 2283831)
Summary of the method: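 Reporter transcripts were quantified by RT-PCR, FAM primer extension, HpaI digestion and capillary electrophoresis after 24 h of chemical exposure in transiently transfected HepG2 cells carrying chimeric receptor-GAL4 constructs; DMSO served as baseline.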

[3] = biological target: zebrafish Thyroid Hormone Receptor alpha (TRa), thraa (gene 30670) (UniProt Q98867); assay: ATG_zfTRa_XSP2: Attagene TRANS-FACTORIAL Multi-Species (XSP1) HepG2 Assay for zebrafish Thyroid Hormone Receptor alpha (TRa) (AID 2283832);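 note: actives raise zebrafish TRa-Gal4 reporter transcript above DMSO baseline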
Summary of the method: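 Multiplexed TRANS reporter format in HepG2; the medium also contained 3 nM 6-alpha-fluorotestosterone and 1.5 nM norgestrel. Reporter mRNA after 24 h read by RT-PCR and capillary electrophoresis, scored as induction over DMSO.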

[4] = tested on: zebrafish Peroxisome Proliferator-activated Receptor gamma (PPARg), gene 557037; assay: ATG_zfPPARg_XSP2: Attagene TRANS-FACTORIAL Multi-Species (XSP2) HepG2 Assay for zebrafish Peroxisome Proliferator-activated Receptor gamma (PPARg) (AID 2283833);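 note: actives increase reporter signal over DMSO so AC50 reflects activation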
Summary of the method: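 Multi-species TRANS format in HepG2, 24 h dosing; medium also contained 3 nM 6-alpha-fluorotestosterone and 1.5 nM norgestrel to stimulate androgen receptor. Zebrafish PPARg-GAL4 induced reporter mRNA was measured by RT-PCR/capillary electrophoresis.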

[5] = tested on: turtle Thyroid Hormone Receptor, alpha (TRa), gene 101949057; assay: ATG_trTRa_XSP2: Attagene TRANS-FACTORIAL Multi-Species (XSP1) HepG2 Assay for turtle Thyroid Hormone Receptor, alpha (TRa) (AID 2283834);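 note: hits raise reporter mRNA over the DMSO baseline so AC50 marks activators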
Summary of the method: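 Transfection of HepG2 with multiple reporter transcription units, then chemical dosing for 24 h. Total RNA was reverse-transcribed, reporter sequences PCR-amplified and FAM-labelled, then sized by capillary electrophoresis. DMSO served as baseline.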

[6] = ATG_M_61_XSP2: Attagene TRANS-FACTORIAL Multi-Species (XSP2) HepG2 Assay for M61 Transcription Factor (Internal Marker) (AID 2283835; active = hit-call score of the fitted dose curve at least 0.9, where 1 is the maximum; inactive = score below 0.9;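 note: reporter mRNA of an internal background marker read by RT-PCR and capillary electrophoresis; active means a rise in signal above the DMSO baseline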)
Summary of the method: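 Signal was mRNA induction detected as fluorescence after RT-PCR and capillary electrophoresis, analysed in the gain direction with DMSO as baseline. HepG2 cells transiently carrying reporter constructs received chemicals for 24 h.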

[7] = biological target: zebrafish Thyroid Hormone Receptor beta (TRb), thrb (gene 30607) (UniProt Q9PVE4); assay: ATG_zfTRb_XSP2: Attagene TRANS-FACTORIAL Multi-Species (XSP1) HepG2 Assay for zebrafish Thyroid Hormone Receptor beta (TRb) (AID 2283836)
Summary of the method: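 Multiplexed trans-activation in HepG2 cells, 24 h treatment, with reporter mRNA read by RT-PCR and capillary electrophoresis. Gain-of-signal against DMSO.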

[8] = ATG_XTT_Cytotoxicity_XSP2: Cytotoxicity Assessment in the Attagene TRANS-FACTORIAL Multi-Species (XSP2) HepG2 Assay (AID 2283837)
Summary of the method: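 XTT-based cell number read-out in human HepG2 liver cells carrying transfected reporter units, measured 24 h after chemical dosing. Activity is signal loss versus DMSO baseline.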

[9] = biological target: human Thyroid hormone Receptor alpha (TRa), THRA (gene 7067) (UniProt P10827); assay: ATG_hTRa_XSP2: Attagene TRANS-FACTORIAL Multi-Species (XSP2) HepG2 Assay for human Thyroid hormone Receptor alpha (TRa) (AID 2283838)
Summary of the method: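 Gain-of-signal in reporter mRNA, relative to DMSO, after 24 h dosing of transfected HepG2; quantitation by RT-PCR fragment analysis on capillary electrophoresis.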

[10] = biological target: frog Thyroid hormone Receptor alpha (TRa), thra-a (gene 397942) (UniProt P15204); assay: ATG_frTRa_XSP2: Attagene TRANS-FACTORIAL Multi-Species (XSP2) HepG2 Assay for frog Thyroid hormone Receptor alpha (TRa) (AID 2283839);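 for AC50: AC50 reflects induction of frog TRa-driven reporter mRNA above DMSO baseline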
Summary of the method: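 Transfect HepG2 with multiple reporter units (GAL4-UAS), dose chemical, incubate 24 h. Isolate RNA, reverse-transcribe, PCR-amplify reporter, label with 6-FAM by primer extension, digest with HpaI, run capillary electrophoresis; induction scored against DMSO.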

[11] = biological target: human Thyroid hormone Receptor beta (TRb), THRB (gene 7068) (UniProt P10828); assay: ATG_hTRb_XSP2: Attagene TRANS-FACTORIAL Multi-Species (XSP2) HepG2 Assay for human Thyroid hormone Receptor beta (TRb) (AID 2283840);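 note: actives raise reporter mRNA so potency reflects agonist-like gain of signal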
Summary of the method: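 Transient transfection of human HepG2 with multi-species NR-Gal4/GAL4-UAS reporter constructs; 24 h compound treatment; RNA isolation, reverse transcription, PCR and HpaI digest; capillary electrophoresis of labeled fragments; activity fitted upward versus DMSO.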

[12] = tested on: Sodium/Iodide Symporter (NIS), SLC5A5 (gene 6528); assay: CPHEA_Stoker_NIS_Inhibition_RAIU: CPHEA's Radioactive Iodide Uptake (RAIU) Assay for Sodium/Iodide Symporter (NIS) Inhibition, Stoker and Laws Labs (AID 2283841)
Summary of the method: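 hNIS-HEK293T-EPA cells incubated 2 h at room temperature with compound (0.001–100 uM, 0.5% DMSO) and 329 pM final 125I in HBSS/10 mM HEPES, pH 7.4. Intracellular 125I counted; normalised to DMSO maximal uptake, triplicate, three biological replicates.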

[13] = CPHEA_Stoker_NIS_Cytotoxicity: Cytotoxicity Assessment for CPHEA's Radioactive Iodide Uptake (RAIU) Assay for Sodium/Iodide Symporter (NIS) Inhibition, Stoker and Laws Labs (AID 2283897);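 for AC50: active means loss of ATP signal versus DMSO meaning cytotoxicity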
Summary of the method: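 hNIS-HEK293T-EPA cells, human NIS expressed in HEK293T, treated 2 h with chemicals (0.001–100 uM, 0.5% final DMSO). ATP content read by CellTiter-Glo luminescence; loss of signal analysed relative to DMSO.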

[14] = biological target: Peroxisome proliferator-activated receptor gamma (Homo sapiens) (UniProt P37231); assay: ATG_hPPARg_XSP2: Attagene TRANS-FACTORIAL Multi-Species (XSP2) HepG2 Assay for human Peroxisome Proliferator-activated Receptor gamma (PPARg) (AID 2283829);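 note: actives raise reporter mRNA above DMSO so AC50 reflects PPARg activation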
Summary of the method: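 After transfecting HepG2 with GAL4-UAS reporter constructs, cells are dosed for 24 h; total RNA is reverse-transcribed, PCR-amplified, FAM-labeled, HpaI-digested and resolved by capillary electrophoresis. Activity is measured as mRNA induction relative to DMSO.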

[15] = CEETOX_H295R_11DCORT_noMTC: CeeTox H295R High-throughput Steroidogenesis Assay for 11-Deoxycortisol (11DCORT), maximum tolerated concentration (MTC) filtered results only (AID 2283911; active = hit-call score of the fitted dose curve at least 0.9, where 1 is the maximum; inactive = score below 0.9); conditions: actives raise or lower the signal
Summary of the method: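 Steroidogenesis was stimulated in H295R cells with 10 uM forskolin for 48 h before a 48 h chemical exposure. Secreted 11-deoxycortisol was measured by tandem mass spectrometry and fitted bidirectionally against DMSO controls.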

[16] = CEETOX_H295R_OHPREG_noMTC: CeeTox H295R High-throughput Steroidogenesis Assay for OH-Pregnenolone (OHPREG), maximum tolerated concentration (MTC) filtered results only (AID 2283912; active = hit-call score of the fitted dose curve at least 0.9, where 1 is the maximum; inactive = score below 0.9); conditions: actives raise or lower the signal
Summary of the method: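 Readout is HPLC-MS/MS quantification of 17alpha-hydroxypregnenolone released by forskolin-stimulated H295R cells over 48 h of chemical exposure, DMSO as baseline.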

[17] = CEETOX_H295R_OHPROG_noMTC: CeeTox H295R High-throughput Steroidogenesis Assay for OH-Progesterone (OHPROG), maximum tolerated concentration (MTC) filtered results only (AID 2283914; active = hit-call score of the fitted dose curve at least 0.9, where 1 is the maximum; inactive = score below 0.9); conditions: actives raise or lower the signal
Summary of the method: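 Analysis uses all tested concentrations, without maximum-tolerated-concentration screening by MTT. H295R cells, forskolin-primed (10 uM, 48 h), receive chemical for 48 h; hormone in medium measured by HPLC-MS/MS, with bidirectional curve fitting against DMSO.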

[18] = CEETOX_H295R_CORTISOL_noMTC: CeeTox H295R High-throughput Steroidogenesis Assay for Cortisol, maximum tolerated concentration (MTC) filtered results only (AID 2283916; active = hit-call score of the fitted dose curve at least 0.9, where 1 is the maximum; inactive = score below 0.9); conditions: actives raise or lower the signal
Summary of the method: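 H295R adrenal cells were pre-stimulated 48 h with 10 uM forskolin, then exposed 48 h to test chemical in 0.1% DMSO. Medium cortisol was measured by MTBE extraction and HPLC-MS/MS; bidirectional fit versus DMSO, concentrations not MTC-filtered.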

[19] = CEETOX_H295R_CORTIC_noMTC: CeeTox H295R High-throughput Steroidogenesis Assay for Corticosterone (CORTIC), maximum tolerated concentration (MTC) filtered results only (AID 2283917; active = hit-call score of the fitted dose curve at least 0.9, where 1 is the maximum; inactive = score below 0.9); conditions: actives raise or lower the signal
Summary of the method: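 Forskolin-stimulated (10 uM, 48 h) H295R cells are dosed 48 h with chemical in DMSO (0.1% final); corticosterone change is quantified by HPLC-MS/MS and fitted bidirectionally against DMSO, unfiltered for MTT-derived MTC.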

[20] = CEETOX_H295R_DOC_noMTC: CeeTox H295R High-throughput Steroidogenesis Assay for DOC, maximum tolerated concentration (MTC) filtered results only (AID 2283918; active = hit-call score of the fitted dose curve at least 0.9, where 1 is the maximum; inactive = score below 0.9); conditions: actives raise or lower the signal
Summary of the method: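 H295R cells prestimulated 48 h with 10 uM forskolin, then exposed 48 h to test chemical (0.1% DMSO final). Medium 11-deoxycorticosterone extracted with MTBE, quantified by HPLC-MS/MS; bidirectional fit versus DMSO, concentrations not MTC-filtered.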

Measured: AC50

human Thyroid hormone Receptor beta (TRb), THRB (gene 7068), sequence (P10828 whole entry, looked up, the tested form may be a part): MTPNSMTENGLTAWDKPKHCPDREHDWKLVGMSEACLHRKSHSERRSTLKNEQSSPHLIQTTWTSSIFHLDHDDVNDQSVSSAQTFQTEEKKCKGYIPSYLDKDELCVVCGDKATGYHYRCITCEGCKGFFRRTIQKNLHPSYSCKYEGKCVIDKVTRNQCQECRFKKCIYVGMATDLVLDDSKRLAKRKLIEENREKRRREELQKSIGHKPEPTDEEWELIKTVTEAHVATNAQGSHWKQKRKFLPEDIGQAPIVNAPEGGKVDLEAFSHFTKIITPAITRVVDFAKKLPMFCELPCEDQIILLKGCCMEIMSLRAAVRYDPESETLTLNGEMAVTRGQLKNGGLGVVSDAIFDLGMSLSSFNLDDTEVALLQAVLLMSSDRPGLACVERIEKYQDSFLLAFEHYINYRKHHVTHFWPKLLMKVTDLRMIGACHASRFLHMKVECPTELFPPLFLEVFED
zebrafish Thyroid Hormone Receptor alpha (TRa), thraa (gene 30670), sequence (Q98867 whole entry, looked up, the tested form may be a part): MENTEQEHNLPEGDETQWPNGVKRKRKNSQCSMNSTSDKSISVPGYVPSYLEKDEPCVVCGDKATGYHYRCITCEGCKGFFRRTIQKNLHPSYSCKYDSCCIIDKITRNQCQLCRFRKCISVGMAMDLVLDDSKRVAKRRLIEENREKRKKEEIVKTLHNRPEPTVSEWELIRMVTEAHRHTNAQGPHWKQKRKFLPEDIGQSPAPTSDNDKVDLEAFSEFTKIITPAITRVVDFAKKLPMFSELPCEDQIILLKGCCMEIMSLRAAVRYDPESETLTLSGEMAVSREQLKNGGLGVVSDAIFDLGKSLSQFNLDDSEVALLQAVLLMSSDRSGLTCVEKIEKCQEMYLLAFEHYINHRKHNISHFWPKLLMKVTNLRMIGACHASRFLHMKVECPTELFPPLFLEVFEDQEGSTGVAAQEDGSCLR
mouse Peroxisome Proliferator-activated Receptor gamma (PPARg), Pparg (gene 19016), sequence (P37238 whole entry, looked up, the tested form may be a part): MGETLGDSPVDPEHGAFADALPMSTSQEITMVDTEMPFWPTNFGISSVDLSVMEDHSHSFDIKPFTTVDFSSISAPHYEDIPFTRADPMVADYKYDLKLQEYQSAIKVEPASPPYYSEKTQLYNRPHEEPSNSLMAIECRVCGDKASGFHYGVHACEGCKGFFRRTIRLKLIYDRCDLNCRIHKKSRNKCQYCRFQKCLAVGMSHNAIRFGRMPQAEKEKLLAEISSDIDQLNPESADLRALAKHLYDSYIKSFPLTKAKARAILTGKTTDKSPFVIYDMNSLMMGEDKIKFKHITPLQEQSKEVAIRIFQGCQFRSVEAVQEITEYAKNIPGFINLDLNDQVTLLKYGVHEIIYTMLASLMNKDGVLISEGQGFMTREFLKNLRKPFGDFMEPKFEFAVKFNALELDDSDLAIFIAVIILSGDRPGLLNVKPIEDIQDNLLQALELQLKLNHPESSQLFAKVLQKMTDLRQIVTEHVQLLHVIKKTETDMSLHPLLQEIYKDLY
Peroxisome proliferator-activated receptor gamma (Homo sapiens), sequence (P37231 whole entry, looked up, the tested form may be a part): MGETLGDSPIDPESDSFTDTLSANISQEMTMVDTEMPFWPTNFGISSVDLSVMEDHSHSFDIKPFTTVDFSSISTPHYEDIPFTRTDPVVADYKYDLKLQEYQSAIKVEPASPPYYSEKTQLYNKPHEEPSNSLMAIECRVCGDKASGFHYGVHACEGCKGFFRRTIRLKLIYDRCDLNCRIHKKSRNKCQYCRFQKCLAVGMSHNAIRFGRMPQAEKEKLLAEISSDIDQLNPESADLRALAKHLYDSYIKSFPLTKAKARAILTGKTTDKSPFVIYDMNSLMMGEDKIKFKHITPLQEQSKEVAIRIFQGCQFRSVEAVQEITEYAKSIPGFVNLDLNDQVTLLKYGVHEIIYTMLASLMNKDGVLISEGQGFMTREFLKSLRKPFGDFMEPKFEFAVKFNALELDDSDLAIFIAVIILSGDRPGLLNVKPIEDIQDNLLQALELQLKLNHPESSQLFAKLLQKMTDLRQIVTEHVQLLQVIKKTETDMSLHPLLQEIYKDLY
Nuclear receptor subfamily 1 group I member 2 (Mus musculus), sequence (O54915 whole entry, looked up, the tested form may be a part): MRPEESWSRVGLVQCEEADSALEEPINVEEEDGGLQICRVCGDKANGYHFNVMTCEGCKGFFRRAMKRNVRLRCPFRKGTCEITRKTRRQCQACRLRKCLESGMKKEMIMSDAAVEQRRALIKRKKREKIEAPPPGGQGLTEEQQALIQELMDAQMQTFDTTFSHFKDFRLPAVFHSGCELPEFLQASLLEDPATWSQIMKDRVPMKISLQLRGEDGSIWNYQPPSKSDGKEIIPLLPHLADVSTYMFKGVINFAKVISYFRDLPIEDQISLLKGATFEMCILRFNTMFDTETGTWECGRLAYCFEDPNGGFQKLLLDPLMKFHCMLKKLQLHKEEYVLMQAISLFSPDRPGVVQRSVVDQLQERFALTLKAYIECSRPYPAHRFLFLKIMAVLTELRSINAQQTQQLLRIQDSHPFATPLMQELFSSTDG
frog Thyroid hormone Receptor alpha (TRa), thra-a (gene 397942), sequence (P15204 whole entry, looked up, the tested form may be a part): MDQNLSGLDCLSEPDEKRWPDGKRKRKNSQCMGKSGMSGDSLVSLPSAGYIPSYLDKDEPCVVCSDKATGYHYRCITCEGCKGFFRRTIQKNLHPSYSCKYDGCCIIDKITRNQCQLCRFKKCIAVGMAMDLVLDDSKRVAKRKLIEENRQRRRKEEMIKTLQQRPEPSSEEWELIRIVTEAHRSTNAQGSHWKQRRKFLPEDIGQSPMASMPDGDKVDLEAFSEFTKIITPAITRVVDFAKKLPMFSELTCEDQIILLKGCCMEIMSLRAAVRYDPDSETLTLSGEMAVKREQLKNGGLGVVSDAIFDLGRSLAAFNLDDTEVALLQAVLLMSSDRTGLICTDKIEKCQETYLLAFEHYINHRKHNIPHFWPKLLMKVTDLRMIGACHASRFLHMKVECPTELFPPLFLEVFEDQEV
zebrafish Thyroid Hormone Receptor beta (TRb), thrb (gene 30607), sequence (Q9PVE4 whole entry, looked up): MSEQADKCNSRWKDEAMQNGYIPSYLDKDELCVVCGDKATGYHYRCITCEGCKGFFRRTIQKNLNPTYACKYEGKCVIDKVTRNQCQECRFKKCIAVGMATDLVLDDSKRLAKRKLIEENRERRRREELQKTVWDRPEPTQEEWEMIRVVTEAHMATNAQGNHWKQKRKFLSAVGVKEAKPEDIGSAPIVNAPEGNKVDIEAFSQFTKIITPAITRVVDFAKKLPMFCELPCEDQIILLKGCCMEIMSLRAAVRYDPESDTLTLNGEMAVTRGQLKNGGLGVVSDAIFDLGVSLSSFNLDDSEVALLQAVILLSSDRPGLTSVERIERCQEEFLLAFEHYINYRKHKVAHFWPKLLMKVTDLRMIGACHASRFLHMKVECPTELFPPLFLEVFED
human Thyroid hormone Receptor alpha (TRa), THRA (gene 7067), sequence (P10827 whole entry, looked up, the tested form may be a part): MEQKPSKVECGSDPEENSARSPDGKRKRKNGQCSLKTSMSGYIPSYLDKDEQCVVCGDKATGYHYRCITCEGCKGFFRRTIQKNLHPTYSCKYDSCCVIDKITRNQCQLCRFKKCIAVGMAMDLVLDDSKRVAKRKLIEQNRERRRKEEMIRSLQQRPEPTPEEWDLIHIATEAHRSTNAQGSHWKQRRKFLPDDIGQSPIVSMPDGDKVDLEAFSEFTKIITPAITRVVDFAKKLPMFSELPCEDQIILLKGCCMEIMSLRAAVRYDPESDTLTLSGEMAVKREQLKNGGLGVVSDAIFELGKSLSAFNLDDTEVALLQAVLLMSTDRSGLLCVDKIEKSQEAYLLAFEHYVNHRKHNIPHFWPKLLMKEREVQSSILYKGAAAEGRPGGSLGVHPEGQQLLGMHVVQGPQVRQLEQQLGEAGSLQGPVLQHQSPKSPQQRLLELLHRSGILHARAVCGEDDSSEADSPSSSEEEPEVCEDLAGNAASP

CCC(C)c1ccc(O)cc1 (centres undefined)
active: [1] 59.5 µM and 135 µM
not listed: [14] | [15] | [16] | [17] | [18] | [19] | [20]
inactive: all other assays above

C[C@]12C=CC3=C4CCC(=O)C=C4CC[C@H]3[C@@H]1CC[C@@H]2O
inactive: [14] | [1] | [3] | [6]
active: [11] 0.0256 µM

CCCCCCCCn1sccc1=O
inactive: [12] | [13]

ClC1=C(Cl)C2(Cl)C3C(Cl)C=CC3C1(Cl)C2(Cl)Cl (centres undefined)
inactive: [12] | [13]

Oc1ccc2ccc3cccc4ccc1c2c34
inactive: [3] | [4] | [5] | [6] | [7] | [10] | [12] | [13]
active: [1] 23.4 µM and 3.75 µM | [2] 16.5 µM and 11.1 µM | [8] 151 µM | [10] 22.7 µM

O=[N+]([O-])C(Br)(CO)CO
inactive: [13]

CC(C)(O)c1cnn2c(-c3ccc(F)c(-c4c(F)cccc4C#N)c3)cnc2n1
inactive: [12] | [13]

CC(C)COC(=O)c1ccccc1C(=O)OCC(C)C
inactive: [13] | [15] | [16] | [17] | [18] | [19] | [20]

COP(=S)(OC)SCN1C(=O)c2ccccc2C1=O
inactive: [13]

Cc1cccc(N)c1N
inactive: [12] | [13]

CCCCCOC(=O)c1ccccc1C(=O)OCCCCC
active: [14] 19.8 µM | [1] 62.9 µM | [4] 174 µM
not listed: [3] | [6] | [7] | [8] | [9] | [12]
inactive: all other assays above

[Cl-].[Cl-].[Hg+2]
active: [12] 7.02 µM | [13] 39.4 µM

CCCCOC(=O)c1ccccc1C(=O)OCc1ccccc1
active: [1] 60.8 µM
not listed: [8] | [9] | [14]
inactive: all other assays above

c1ccc2c(c1)-c1cccc3cccc-2c13
inactive: [14] | [1] | [3] | [4] | [5] | [6] | [7] | [8] | [9] | [10] | [11]
active: [14] 21.6 µM

CCOC(=O)[C@]1(c2ccccc2)Oc2ccccc2[C@@H]1N
inactive: [12]
active: [13] 1.38 µM
